Data reported in the OligoGym collection.

Each sequence was assayed against LEPRE1 (assay: pooled miR-30 sensor sort-seq; sequence = guide strand). Settings: shRNA.
Note: reference of the scale not given here.

Sequence	sensor-assay potency score (higher = more potent)
TACACAGACACTTAAGTACTGT	-0.0661
TTCTCCAACTTGTTGATCTTGA	0.193
TTTCTCTTGCAATCTCTTGGGA	-0.177
TGCAGCAACAGCTTTCTCCAAC	-1.07
TAGAGTCGCACTCCCAGTCGAA	-0.94
TCCAGCTCCATCTCTTCGCTGA	-0.664
TTGAGTCTCAAGATCCTTGAAG	-0.379
TGTATCGCTGTCATGCAGCGGC	-0.603
TACTGTATCGCTGTCATGCAGC	-0.397
TTGTTGATCTTGAAGTAGGCGA	-0.0372
TTCTCTTGCAATCTCTTGGGAA	-0.439
TTGGTAATAGTCTAGGTTCTGC	-0.468

The sequences below were run against LGALS1 in the same assay as above. Settings: shRNA.

Sequence	sensor-assay potency score (higher = more potent)
TTGCACACGATGGTGTTGGCGT	-0.422
TTGAGATTCAGGTTGCTGGCGA	0.199
TTGATCTTGAAGTCACCGTCAG	0.0268
ATTTGATCTTGAAGTCACCGTC	0.155
TGATCTTGAAGTCACCGTCAGC	-1.02
TTCAGCACGAAGCTCTTAGCGT	-0.712
TTTGATCTTGAAGTCACCGTCA	0.476
TTCGTATCCATCTGGCAGCTTG	-0.744
TTGACGGTCAGGTTGGCCTGGT	-0.281
TTGCTGTTGCACACGATGGTGT	-0.61

These sequences were tested against LGALS7B in the same assay as above. Settings: shRNA.

Sequence	sensor-assay potency score (higher = more potent)
TTTACATGGAACCTGCTGGCAT	-0.552
TGAAATGCAGGGCGGCATCGGA	-1.07
TTACATGGAACCTGCTGGCATT	-1.13
